According to PubChem BioAssay AID1159580 (chemical genetic matrix, 2015):
Among all 5,500 compounds or so, about 2,000 (36%) were called active. About 18% were inconclusive and are not listed. Cut-off read from the data, not from the text of the source: active = normalized growth mostly below about 0.91 (no sharp cut-off); inconclusive = no clear call, values can overlap the other calls; inactive = mostly above about 0.92. This is one part of the list.

Test: chemical genetic growth profiling, strain panel (AID 1159580);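 note: tested at 20 µM; growth read once vehicle control cultures reached saturation at 30 °C; 1 = growth at the plate median or of vehicle wells; lower values mean less growth of the strain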
Conditions: growth OD

Measured: normalized growth

CCn1cc(C(=O)O)c(=O)c2cnc(N3CCNCC3)nc21
inactive: S. cerevisiae deletion strains, locus YKL009W, strain mrt4, hits give low values 1.03 | S. cerevisiae deletion strains, locus YKL068W, hits give low values 0.994 | S. cerevisiae deletion strains, locus YKL085W, strain MDH1 (second series), hits give low values 0.984 | S. cerevisiae deletion strains, locus YKL085W, strain MDH1, hits give low values 0.984 | S. cerevisiae deletion strains, locus YKL160W, strain elf1, hits give low values 1.03 | S. cerevisiae deletion strains, locus YKL190W, strain CNB1, hits give low values 1 | S. cerevisiae deletion strains, locus YKR001C, strain vps1, hits give low values 1.02 | S. cerevisiae deletion strains, locus YKR026C, strain gcn3, hits give low values 1.01 | S. cerevisiae deletion strains, locus YKR091W, strain srl3, hits give low values 1 | S. cerevisiae deletion strains, locus YLL001W, strain dnm1, hits give low values 1.01 | S. cerevisiae deletion strains, locus YLL026W, hits give low values 1.02 | S. cerevisiae deletion strains, locus YLL041C, strain sdh2, hits give low values 1.01 | S. cerevisiae deletion strains, locus YLR027C, strain aat2, hits give low values 1.01 | S. cerevisiae deletion strains, locus YLR039C, strain RIC1, hits give low values 0.942 | S. cerevisiae deletion strains, locus YLR058C, strain SHM2, hits give low values 0.988 | S. cerevisiae deletion strains, locus YLR102C, strain apc9, hits give low values 0.993 | S. cerevisiae deletion strains, locus YLR113W, strain HOG1, hits give low values 1.02 | S. cerevisiae deletion strains, locus YLR221C, strain rsa3, hits give low values 1 | S. cerevisiae deletion strains, locus YLR258W, strain gsy2, hits give low values 1.04 | S. cerevisiae deletion strains, locus YLR262C, strain YPT6 (second series), hits give low values 0.992 | S. cerevisiae deletion strains, locus YLR262C, strain YPT6, hits give low values 0.975 | S. cerevisiae deletion strains, locus YLR268W, strain sec22, hits give low values 0.991 | S. cerevisiae deletion strains, locus YLR320W, strain mms22, hits give low values 0.968 | S. cerevisiae deletion strains, locus YLR330W, strain CHS5, hits give low values 0.981 | S. cerevisiae deletion strains, locus YLR342W, strain FKS1 (second series), hits give low values 0.96 | S. cerevisiae deletion strains, locus YLR342W, strain FKS1, hits give low values 1.02 | S. cerevisiae deletion strains, locus YLR357W, strain rsc2, hits give low values 1.01 | S. cerevisiae deletion strains, locus YLR370C, strain arc18, hits give low values 1.02 | S. cerevisiae deletion strains, locus YLR371W, strain rom2, hits give low values 0.981 | S. cerevisiae deletion strains, locus YLR384C, strain iki3, hits give low values 0.999 | S. cerevisiae deletion strains, locus YLR418C, strain cdc73, hits give low values 0.951 | S. cerevisiae deletion strains, locus YML016C, strain PPZ1, hits give low values 0.977 | S. cerevisiae deletion strains, locus YML032C, strain rad52, hits give low values 1 | S. cerevisiae deletion strains, locus YML120C, strain ndi1, hits give low values 1.03 | S. cerevisiae deletion strains, locus YML124C, strain tub3, hits give low values 0.985 | S. cerevisiae deletion strains, locus YMR058W, strain fet3, hits give low values 1.01 | S. cerevisiae deletion strains, locus YMR078C, strain ctf18, hits give low values 0.98 | S. cerevisiae deletion strains, locus YMR125W, strain sto1, hits give low values 1.02 | S. cerevisiae deletion strains, locus YMR129W, hits give low values 1.01 | S. cerevisiae deletion strains, locus YMR205C, strain PFK2, hits give low values 1 | S. cerevisiae deletion strains, locus YMR223W, strain ubp8, hits give low values 0.983 | S. cerevisiae deletion strains, locus YMR231W, strain pep5, hits give low values 1.01 | S. cerevisiae deletion strains, locus YMR263W, strain SAP30, hits give low values 1.01 | S. cerevisiae deletion strains, locus YMR307W, strain GAS1, hits give low values 1.01 | S. cerevisiae deletion strains, locus YNL067W, strain RPL9B, hits give low values 1.03 | S. cerevisiae deletion strains, locus YNL071W, strain lat1, hits give low values 1.01 | S. cerevisiae deletion strains, locus YNL128W, strain TEP1, hits give low values 0.977 | S. cerevisiae deletion strains, locus YNL153C, strain GIM3, hits give low values 1.06 | S. cerevisiae deletion strains, locus YNL183C, strain NPR1, hits give low values 0.997 | S. cerevisiae deletion strains, locus YNL209W, strain ssb2, hits give low values 1 | S. cerevisiae deletion strains, locus YNL233W, strain BNI4, hits give low values 1.02 | S. cerevisiae deletion strains, locus YNL248C, strain rpa49, hits give low values 1.04 | S. cerevisiae deletion strains, locus YNL250W, strain rad50, hits give low values 0.964 | S. cerevisiae deletion strains, locus YNL271C, strain bni1, hits give low values 0.979 | S. cerevisiae deletion strains, locus YNL298W, strain CLA4, hits give low values 0.978 | S. cerevisiae deletion strains, locus YNL307C, strain MCK1, hits give low values 0.991 | S. cerevisiae deletion strains, locus YNL322C, strain KRE1 (second series), hits give low values 1.04 | S. cerevisiae deletion strains, locus YNL322C, strain KRE1, hits give low values 0.997 | S. cerevisiae deletion strains, locus YNR049C, strain mso1, hits give low values 1.01 | S. cerevisiae deletion strains, locus YNR052C, strain pop2, hits give low values 0.979 | S. cerevisiae deletion strains, locus YOL006C, strain TOP1, hits give low values 1.07 | S. cerevisiae deletion strains, locus YOL012C, strain htz1 0.676 | S. cerevisiae deletion strains, locus YOL147C, strain pex11, hits give low values 0.991 | S. cerevisiae deletion strains, locus YOR001W, strain rrp6, hits give low values 1 | S. cerevisiae deletion strains, locus YOR061W, strain CKA2, hits give low values 0.988 | S. cerevisiae deletion strains, locus YOR069W, strain VPS5, hits give low values 0.984 | S. cerevisiae deletion strains, locus YOR070C, strain gyp1, hits give low values 1.02 | S. cerevisiae deletion strains, locus YOR080W, strain dia2, hits give low values 1.02 | S. cerevisiae deletion strains, locus YOR083W, strain WHI5, hits give low values 0.993 | S. cerevisiae deletion strains, locus YOR106W, strain vam3, hits give low values 1.04 | S. cerevisiae deletion strains, locus YOR136W, strain idh2, hits give low values 0.995 | S. cerevisiae deletion strains, locus YOR144C, strain elg1, hits give low values 0.988 | S. cerevisiae deletion strains, locus YOR184W, strain ser1, hits give low values 1 | S. cerevisiae deletion strains, locus YOR231W, strain MKK1, hits give low values 1.03 | S. cerevisiae deletion strains, locus YOR265W, strain rbl2, hits give low values 1.02 | S. cerevisiae deletion strains, locus YOR270C, strain vph1, hits give low values 1.16 | S. cerevisiae deletion strains, locus YOR290C, strain snf2, hits give low values 1.04 | S. cerevisiae deletion strains, locus YOR316C, strain cot1, hits give low values 0.99 | S. cerevisiae deletion strains, locus YPL051W, strain arl3, hits give low values 1.02 | S. cerevisiae deletion strains, locus YPL078C, strain atp4, hits give low values 1.04 | S. cerevisiae deletion strains, locus YPL106C, strain sse1, hits give low values 1.01 | S. cerevisiae deletion strains, locus YPL240C, strain hsp82, hits give low values 1 | S. cerevisiae deletion strains, locus YPL256C, strain CLN2, hits give low values 1.08 | S. cerevisiae deletion strains, locus YPR119W, strain clb2, hits give low values 0.993 | S. cerevisiae deletion strains, locus YPR141C, strain kar3, hits give low values 0.981 | S. cerevisiae deletion strains, locus YPR163C, strain tif3, hits give low values 0.984 | S. cerevisiae deletion strains, locus YPR167C, strain met16, hits give low values 0.979 | S. cerevisiae deletion strains, strain wtn01, hits give low values 0.982 | S. cerevisiae strains, strain wild type, hits give low values 0.998
